An excerpt weighted towards active compounds, which were near 28% of everything screened.
PTK2B oligo ant = blocks oligomerization of human Pyk2 in cells. Q293 cells, Pyk2 FERM NanoBiT luminescence; hits give low values. z-score (the deposit names both 25 µM and 10 µM). 99,000 compounds, 0.83% hits;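 active means Z-score of -3 or lower, scaled per plate to the spread of control and sample wells; inactive means z-score above -3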;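 further: negative z-score means lost luminescence so less FERM oligomerization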
CYP2C19 inhib = human CYP2C19 inhibition; CYP2C19 Supersomes, luciferin-H EGE luminescence, 30 min; 96,000 compounds, 21% hits; AID 778; inhibition, % at 5 µM; P33261;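 active means CYP2C19 inhibition above a set limit at 5 µM in the primary screen, cut at about 50% in these data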;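 further: plate controls were negative control wells for no effect and 2.5 mM tranylcypromine positive control for full effect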
CYP2C9 inh = human CYP2C9 inhibition; P11712; CYP2C9 Supersomes, luciferin-H conversion, luminescence; inhibition, % at 5 µM; 96,000 compounds, 20% hits; AID 777;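 active means blocking of liver enzyme CYP2C9 beyond about 50% at 5 µM, limit read from the data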
CYP2C9 activ = CYP2C9 (human) activation; P11712; recombinant CYP2C9, luciferin-H conversion, luminescence; hits give high values; factor 1 = untreated enzyme, 0 = blocked; activation factor at 5 µM; 96,000 compounds, 1.4% hits;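 active means activation factor of 2 or more for CYP2C9 at a 5 µM dose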;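 further: 0 = sulfaphenazole-blocked wells and 1 = vehicle-only wells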
CYP2C19 act = increases human CYP2C19 enzyme activity; AID 1025; recombinant CYP2C19, luciferin-H EGE luminescence; hits give high values; 0 = fully inhibited enzyme, 1 = untreated enzyme; activation factor at 5 µM; 96,000 tested, under 10 active;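 active means activation factor of at least 2 at 5 µM in the primary screen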;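 further: 0 = wells with 2.5 mM tranylcypromine and 1 = vehicle-only wells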
The depositor's hits bear a star; · = no result given.

SMILES | PTK2B oligo ant | CYP2C19 inhib | CYP2C9 inh | CYP2C9 activ | CYP2C19 act
COc1ccc(/C=N/Nc2nc(N3CCCC3)nc(N3CCCC3)n2)cc1O | -0.25 | -17.2 | -19.9 | 1.2 | 1.2
O=S(=O)(c1ccccc1)c1nc(-c2cccs2)oc1NCC1CCCO1 (stereo not drawn) | -0.76 | 12.3 | -2.2 | 1 | 0.9
Cc1ccc2c(CSc3nnc(N)s3)cc(=O)oc2c1 | -0.22 | 84.8* | 39.9 | 0.6 | 0.2
CC(C)C(=O)Nc1cc(=O)[nH]c2ncnn12 | 0.76 | -1.8 | -4.3 | 1 | 1
Cc1cc(S(=O)(=O)NCCN(C)C)c(C)s1 | 0.01 | -1.5 | 5.9 | 0.9 | 1
CCCc1nc2ccccc2c(C(=O)OCC(=O)Nc2cccc(S(=O)(=O)N3CCOCC3)c2)c1CC | -4.56* | 46.5 | 43.7 | 0.6 | 0.5
Oc1ccccc1/C=N/n1cnnc1 | 1.24 | -3.7 | 12.4 | 0.9 | 1
O=C(CN(Cc1ccc(F)cc1)C(=O)Cn1nnc2ccccc21)NCC1CCCO1 (stereo not drawn) | 1.66 | · | · | · | ·
N#CCOC(=O)c1sccc1-n1cccc1 | 0.86 | 9.3 | -95.2 | 2* | 0.9
CC(=O)N=c1sc(C(C)(C)C)c(C)n1C | 0.33 | 14.9 | -65.2 | 1.7 | 0.9
O=c1cc(-c2ccccc2)n(S(=O)(=O)c2ccccc2)o1 | 0.59 | 52.2* | -7.4 | 1.1 | 0.5
O=C(COC(=O)C1c2ccccc2Oc2ccccc21)NC1CCS(=O)(=O)C1 (stereo not drawn) | 1.08 | 31.8 | -26.0 | 1.3 | 0.7
CC1CCN(C(C(=O)Nc2ccc3c(c2)OCO3)c2ccccc2)CC1 (stereo not drawn) | · | 73.2* | 84.3* | 0.2 | 0.3
COc1ccc(C2C(C#N)=C(N)Oc3cc(C)[nH]c(=O)c32)c(OC)c1OC (stereo not drawn) | -0.83 | 1.8 | 9.5 | 0.9 | 1
Cc1ccc(NC(=S)NCc2cccnc2)cc1 | 0.22 | 69.9* | 14.2 | 0.9 | 0.3
COc1cc(C2c3c(-c4ccccc4)n[nH]c3C(=O)N2c2ccccc2)ccc1O (stereo not drawn) | -3.13* | 76.9* | 91.9* | 0.1 | 0.2
CC(=C/C(=O)O)/C=C/c1cccs1 | 1.2 | -2.9 | -2.5 | 1 | 1
CCN1CCN(Cc2cccc(Oc3ccccc3)c2)CC1 | 1.54 | 31.0 | -3.3 | 1 | 0.7
COc1ccc(S(=O)(=O)N2CCC(C(=O)NCCC3=CCCCC3)CC2)cc1C | -0.95 | 37.8 | 8.9 | 0.9 | 0.6
Cc1ccc(OCc2nnc(SCC(=O)N3CCc4ccccc43)n2C)cc1 | 0.61 | · | · | · | ·
Cc1ccc(C(=O)c2ccccc2C(=O)OCC(=O)Nc2ccc(SC(F)F)cc2)cc1 | -1.74 | · | · | · | ·
CCCc1cc(=O)[nH]c(SCc2cccnc2)n1 | 0.06 | · | · | · | ·
Cc1ccc(Cn2ccc(NC(=O)c3cc(-c4cccs4)on3)n2)cc1 | -0.12 | 0.9 | 22.5 | 0.8 | 1
CCOC(=O)c1c(NCc2ccc3c(c2)OCO3)c2ccccc2[nH]c1=O | 0.06 | 73.5* | 13.4 | 0.9 | 0.3
COc1ccc(Cn2c(SCc3ccc(C)cc3)nc3cc(OC)c(OC)cc3c2=N)cc1Cl | 0.12 | -4.5 | 69.0* | 0.3 | 1
SMILES | PTK2B oligo ant | CYP2C19 inhib | CYP2C9 inh | CYP2C9 activ | CYP2C19 act
O=C(Nc1ccc(Cl)cc1)C1CCC(=O)N1Cc1ccccc1Cl (stereo not drawn) | 0.42 | 79.0* | 90.6* | 0.1 | 0.2
COC(=O)c1onc(C(=O)c2ccccc2)c1C(=O)OC | 0.47 | 61.6* | 50.9* | 0.5 | 0.4
Cc1ccc(N)c(C(O)(C(F)(F)F)C(F)(F)F)c1 | · | 82.2* | 58.1* | 0.4 | 0.2
COc1ccc(C)cc1NS(=O)(=O)c1ccc(NS(=O)(=O)c2ccc(NC(C)=O)cc2)cc1 | -0.39 | 62.5* | 66.5* | 0.3 | 0.4
COc1ccc(OC)c2c(C)cc(N3CCCN(C)CC3)nc12 | 0.04 | 12.4 | -17.3 | 1.2 | 0.9
CCCCn1nnc(NC(=O)CC23CC4CC(CC(C4)C2)C3)n1 | -1.82 | 5.4 | -12.3 | 1.1 | 0.9
COC(=O)Cn1ncc2c3ccccc3n(C)c2c1=O | 0.23 | -4.0 | 6.7 | 0.9 | 1
NC(=O)c1oc2ccc(Cl)cc2c1NC(=O)CN1CCOCC1 | 0.5 | 51.8* | 15.5 | 0.8 | 0.5
O=C(COc1ccc(Cl)cc1)NCc1nnc(SCC(=O)NC2CCCCC2)o1 | 0.25 | 15.6 | 14.5 | 0.9 | 0.8
CCOC(=O)CN(C(=O)CSc1nnc2c(n1)[nH]c1c(C)cc(C)cc12)c1ccccc1 | · | 8.2 | 3.8 | 1 | 0.9
O=C(NC1CC1)C1=COCCO1 | 0.51 | -15.5 | 1.3 | 1 | 1.2
Cc1ccc(S(=O)(=O)Cn2nnnc2C(C(C)C)N2CCSCC2)cc1 (stereo not drawn) | 0.08 | 23.9 | 68.6* | 0.3 | 0.8
Clc1ccc(CSc2nnc(Cn3cnc4ccccc43)o2)cc1 | -0.14 | 45.1 | 66.6* | 0.3 | 0.5
Cc1onc(-c2ccccc2Cl)c1C(=O)N1CCN(c2ccccc2)CC1 | 0.18 | 30.1 | 46.0 | 0.5 | 0.7
CCOC(=O)c1cc(C(=O)OCC)c2cccc(C)n2c1=O | 0.65 | -4.1 | 6.5 | 0.9 | 1
COc1ccc(CCC(C)Nc2ccc(F)cc2)cc1 (stereo not drawn) | 0.39 | · | · | · | ·
O=C(C1COc2ccccc2O1)N1CCc2ccccc2C1 (stereo not drawn) | 0.24 | · | · | · | ·
COc1ccc(N(C(=O)c2ccc(S(=O)(=O)N3CCOCC3)cc2)C2C=CS(=O)(=O)C2)cc1 (stereo not drawn) | 0.14 | 4.6 | -4.1 | 1 | 1
COc1ccc(C2CC(c3ccc(OC)cc3)n3nc(NC(=O)c4ccco4)nc3N2)cc1 (stereo not drawn) | -3.79* | 8.8 | 11.4 | 0.9 | 0.9
Cc1ccc(-c2nnc3c4ccccc4c(C)nn23)cc1NC(=O)CN1CCOCC1 | · | 23.6 | 24.5 | 0.8 | 0.8
CCOC(=O)C1=C(C)Nc2ncnn2C1c1ccc2c(c1)OCO2 (stereo not drawn) | 0.64 | 50.1* | 61.7* | 0.4 | 0.5
COC(=O)C(CC(C)C)NC(=O)c1ccc([N+](=O)[O-])c(C)c1 (stereo not drawn) | 0.06 | 11.3 | -6.1 | 1.1 | 0.9
O=C1c2oc3ccccc3c(=O)c2C(c2cccc(F)c2)N1CCCO (stereo not drawn) | 0.51 | 50.1* | 8.1 | 0.9 | 0.5
Nc1nc(SCC(=O)NCCCO)nc2sc3c(c12)CCC3 | -0.45 | 7.8 | 2.8 | 1 | 0.9
COc1ccccc1CC(=O)Nc1ccc(-c2noc(COc3cccc(C)c3C)n2)cc1 | · | 24.8 | 63.3* | 0.4 | 0.8
COC(=O)C1C(=O)C2=C(CC1C)NC(=O)CC2c1cccc(C)c1 (stereo not drawn) | 0.14 | 35.2 | 18.8 | 0.8 | 0.6
COc1ccc(Cl)cc1Nc1nc(NCCO)nc(N2CCCC2)n1 | -2.93 | 56.7* | 58.8* | 0.4 | 0.4
COc1ccc(C(=O)n2nc(C)cc2C)cc1Br | -0.15 | 70.3* | 8.1 | 0.9 | 0.3
COCCSc1nnc(NC(=O)CSCc2ccccc2)s1 | 0.51 | 28.2 | 59.0* | 0.4 | 0.7
Cc1cccc(N(CC(=O)N/N=C/c2ccc(OCC(=O)NCc3ccco3)cc2)S(C)(=O)=O)c1C | -0.49 | 76.8* | 96.4* | 0 | 0.2
